Data reported in PubChem BioAssay AID1949 (Southern Research Institute, 2009).
Hit rate of the full screen: of about 100,000 compounds, about 1,600 (1.6%) were called active. Another 3% or so got no clear call; they are omitted. A selection follows. A number with no mark means an inactive call. The rule behind the calls is not given here.

Experiment: Confirmatory growth inhibition assay against Mycobacterium tuberculosis H37Rv, potency (AID 1949);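 for inhibition: bacteria grown 7 days with compound before Alamar blue readout; 0% = untreated bacteria wells and 100% = bacteria with saturating antibiotic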
Conditions: M. tuberculosis H37Rv growth inhibition; hits give high values, concentration not given here

Structure (SMILES)	inhibition
CCOc1ccc(N2C(=O)CC(NCCNC(=O)c3ccc(Cl)cc3)C2=O)cc1 (configuration not stated)	2.16%
Cc1cc(C(=O)NC2CCCc3ccccc32)no1 (configuration not stated)	inactive
COc1ccc(NC(=O)CSc2nnnn2-c2ccccc2Cl)c(OC)c1	inactive
Cc1sc2ncnc(SCC(=O)NCC3CCCO3)c2c1-c1ccc(Cl)cc1 (configuration not stated)	2.71%
CS(=O)(=O)NC1c2cccc3cccc(c23)C1N1CCCCC1 (configuration not stated)	inactive
CC1CN(C(=O)C(C)Oc2ccc(Cl)cc2Cl)CC(C)O1 (configuration not stated)	inactive
Cc1ccc(-c2nn(C)c(=O)c3ccccc23)cc1CNC(=O)c1cccs1	inactive
Cc1cc(Oc2coc3cc(OCC(=O)Nc4ccccc4)ccc3c2=O)cc(C)c1Cl	inactive
COc1cc(C(=O)Nc2ccccc2C(=O)NCCc2ccccc2)cc(OC)c1OC	inactive
Cn1nc([N+](=O)[O-])nc1Sc1nnc(-c2ccccc2)o1	49.7%
COc1ccc(-c2cc(C(=O)O)c3cc(Br)ccc3n2)c(OC)c1	inactive
CN1CCCC1c1cccnc1N (configuration not stated)	1.61%
COc1ccc(NC(=S)N2CCN(c3ccc(F)cc3)CC2)c(OC)c1	inactive
O=[N+]([O-])c1ccccc1S(=O)(=O)N1CCN(c2ncccn2)CC1	inactive
Cc1ccc(-c2nnc(Nc3cccc(O)c3)c3ccccc23)cc1S(=O)(=O)NC(C)(C)CO	inactive
COC(=O)c1cccc(NC(=O)CCN2C(=O)c3ccccc3C2=O)c1	inactive
O=C(c1cc2n(n1)C(C(F)(F)F)CC(c1ccccc1)N2)N1CCCc2ccccc21 (configuration not stated)	inactive
Cc1ccc(Nc2nc(CSc3nnc(-c4ccccc4)o3)cs2)cc1	inactive
CCCN1CCN(CCCNC(=S)Nc2ccc(F)cc2)CC1	inactive
COc1ccc(C(=O)Nc2cccc(C(C)=O)c2)cc1I	inactive
CC1(C)Cc2nc3sc4c(=O)n(CC(=O)c5ccccc5)cnc4c3cc2CO1	0.12%
CC1(C)NC(=O)N(CCCSc2ccc(Cl)cc2)C1=O	4.37%

Structure (SMILES)	inhibition
Cc1ccc(NC(=O)c2cccc(F)c2)cc1[N+](=O)[O-]	inactive
CC1(C)Cc2nc(N3CCCC3)c(C#N)cc2CO1	1.56%
O=C(NC(=S)Nc1ccc2c(c1)Cc1ccccc1-2)c1ccc(Br)cc1	inactive
CC(=O)c1cccc(NC(=O)N2CCN(C(c3ccccc3)c3ccccc3)CC2)c1	inactive
COc1ccccc1NC(=O)c1c(NC(=O)c2ccccc2C)sc2c1CCCC2	inactive
COc1ccc(Oc2ccc(NS(=O)(=O)c3ccc(NC(C)=O)cc3)cc2)cc1	0.37%
O=C(CNC(=O)C1CCCCC1)NNC(=O)c1ccc(Cl)cc1Cl	inactive
O=c1ccc2ccc(OCc3ccc(Br)cc3F)cc2o1	inactive
C=C1C2(C(=O)Nc3ccc(Br)cn3)CCC(C2)C1(C)C (configuration not stated)	0.92%
COc1ccc(S(=O)(=O)N(C)CC(=O)NC2CCCCC2)cc1C	2.13%
CCn1c(SCC(=O)Nc2cccc(F)c2C)nnc1-c1ccc(OC)cc1	inactive
Cc1ccc(-c2cc(C(=O)NC3=NCCS3)c3cc(Br)ccc3n2)o1	3.59%
Cc1cccc(-n2c(CCc3ccccc3)nnc2SCC(=O)Nc2c(C)cc(C)cc2C)c1	7.24%
O=[N+]([O-])c1ccc(NC(=S)NCCCn2ccnc2)cc1	inactive
COc1ccc(C)cc1N(CC(=O)NCc1ccc(Cl)cc1Cl)S(C)(=O)=O	inactive
O=S(=O)(NCCSc1ccccn1)c1ccc(Br)cc1	5.4%
CCCCc1ccc(NC(=O)c2ccc3ccccc3c2)cc1	0.83%
COc1ccc(N2CCN(c3nc(NCCc4ccc(OC)c(OC)c4)nc(N4CCOCC4)n3)CC2)cc1	40.6%
CCCCc1ccc(NC(=S)N2CCN(C(=O)c3ccco3)CC2)cc1	inactive
O=C(c1cccs1)N1N=C(c2cccs2)CC1c1cccs1 (configuration not stated)	inactive
CCOc1ccc(C(=O)c2oc3ccccc3c2NC(=O)C2COc3ccccc3O2)cc1 (configuration not stated)	inactive
O=C(NCc1ccccn1)Nc1ccc2c(c1)OCO2	inactive

Structure (SMILES)	inhibition
Cc1onc(-c2ccccc2Cl)c1C(=O)Nc1nc2ccc(Cl)cc2s1	inactive
COc1ccc2nc(NC(=O)CN3CCCCC3)sc2c1	3.2%
CCSc1nc(-c2cccs2)cc(-c2cccs2)c1C#N	5.48%
CCCC(C)c1nnc(NC(=O)CSCc2ccccc2)s1 (configuration not stated)	inactive
CC(C)NCC(O)Cn1c2c(c3ccccc31)CCCC2=O (configuration not stated)	inactive
CCN(CC)CCCNC(=S)Nc1ccc(Br)cc1	1.11%
CS(=O)(=O)N(CC(=O)Nc1ccccc1C(=O)N1CCCC1)c1cccc(F)c1	inactive
Cc1ccc(CN2CCC(N3CCN(c4ccccc4F)CC3)CC2)cc1	inactive
COc1ccc(S(=O)(=O)N(C(C)=O)c2ccc3oc4c(c3c2)CCCC4)cc1[N+](=O)[O-]	6.65%
O=C(CCCCC(=O)NC1=NCCS1)NC1=NCCS1	1.73%
Cc1cc(Cl)ccc1OCC(=O)NCCCn1ccnc1	inactive
COc1ccc(OC)c(NC(=O)c2cccc(F)c2)c1	inactive
CCC(=O)Nc1nnc(SCC(=O)Nc2cccc(Cl)c2)s1	inactive
CC1=CC(c2ccc(Cl)cc2)n2ncnc2N1 (configuration not stated)	inactive
Cc1cc(C)c(NC(=O)COc2ccc(-c3ccccc3)cc2)c(C)c1	0.67%
CN1C(=O)C2C(C1=O)N1C(c3cccs3)C3C(=O)N(C)C(=O)C3N1C2c1cccs1 (configuration not stated)	inactive
Cc1nnc(SCC(=O)Nc2cccc(Cl)c2Cl)n1-c1ccc(F)cc1	32.3%
Cc1cc(NC(=O)Cc2ccc(Br)cc2)no1	inactive
O=C(CSc1nc2ccccc2[nH]1)Nc1ccc(Cl)cn1	inactive
Cc1c(NC(=O)CSc2nnnn2-c2ccc(O)cc2)c(=O)n(-c2ccccc2)n1C	inactive
Cc1ccc(CC(=O)Nc2ccc(S(=O)(=O)N3CCC(C)CC3)cc2)cc1	inactive
COc1cc(S(=O)(=O)NC(c2ccccc2)c2ccccc2)ccc1Cl	inactive

Structure (SMILES)	inhibition
O=C(CSc1nnc(-c2ccncc2)n1-c1ccccc1)c1ccc(Cl)cc1	inactive
COc1ccc(CC(=O)NC(=S)N2CCOCC2)cc1	2.63%
COc1ccc(Cl)cc1C(=O)Nc1cc(C(F)(F)F)ccc1N1CCOCC1	inactive
C=CCc1cc(OC)ccc1OCCN1CCN(C)CC1	inactive
O=C(c1csc2c1CCCC2)N1CCC2(CC1)OCCO2	inactive
C=CCN(c1ccc(C(=O)Nc2ccccc2-c2ccccc2)cc1)S(C)(=O)=O	inactive
CCc1ccc(OC(C)c2nnc(SCC(=O)Nc3ccc(C)c(C)c3)n2CC)cc1 (configuration not stated)	1.06%
COc1ccc(OC)c(C2C(C#N)=C(N)OC(c3ccccc3)=C2C#N)c1 (configuration not stated)	inactive
Cc1ccc(C(=O)CCC(=O)Nc2ccccc2C)cc1C	inactive
Cc1ccc(NC(=O)CSc2nnc(N)s2)cc1	inactive
COc1ccccc1CNC(=O)c1cc(OC)c(OC)cc1OC	2.59%
N#Cc1ccc(NC(=S)NCCN2CCOCC2)cc1	inactive
CC(C(=O)Nc1cccc(C(F)(F)F)c1)N(c1ccc(Oc2ccccc2)cc1)S(C)(=O)=O (configuration not stated)	12.4%
O=C(C1CCN(C(=S)NC2CC2)CC1)N1CCCCCC1	inactive
Cc1ccc(C(C)C)c(OCC(=O)NNC(=S)NCCc2ccccc2)c1	inactive
COc1ccc(CNC(=O)C2CCCN2CCc2ccccc2)cc1OC (configuration not stated)	4.85%
CCOC(=O)c1ccc(NC(=S)NNc2nc(C)cc(C)n2)cc1	inactive
CCOC(=O)C1=C(C)N=c2s/c(=C\c3c4ccccc4cc4ccccc34)c(=O)n2C1c1ccccc1Cl (configuration not stated)	inactive
Cc1cc(C)cc(C(=O)Nc2ccc(CN3CCOCC3)cc2)c1	inactive
CC(C)(C)C1(c2ccccc2)NC(=O)NC1=O (configuration not stated)	0.0333%
CCN(CC)CC(=O)Nc1ccccc1OC	inactive
OCCNCCOc1ccc2ccccc2c1Br	inactive

Structure (SMILES)	inhibition
N#C/C(=C\C=C\c1ccccc1Cl)c1nc2ccccc2[nH]1	inactive
C=CCn1c(SCC#CCO)nc2ccccc2c1=O	inactive
COc1ccccc1CCNC(=O)c1ccc(COCC(F)(F)C(F)F)cc1	inactive
CCCCOc1cccc(C(=O)NC(=S)Nc2cccnc2)c1	inactive
Cc1ccc(SCC(=O)Nc2ccc(S(=O)(=O)Nc3cccc(C(F)(F)F)c3)cc2)cc1	inactive
CCc1ccc(-n2c(C)cc(C=NO)c2C)cc1	17.1%
COc1ccc(S(=O)(=O)N(CC(=O)NC2CC3CCC2C3)c2ccccc2)cc1OC (configuration not stated)	inactive
O=C1C2CCCCC2C(=O)N1c1n[nH]c(CCc2ccccc2)n1 (configuration not stated)	inactive
CCc1cccc(C)c1NC(=O)CN(c1ccc(C)c(C)c1)S(=O)(=O)c1ccc(Cl)cc1	inactive
COc1ccc(NC(=S)N2CCN(Cc3cccc(F)c3)CC2)c(OC)c1	inactive
O=C(NCc1ccc2c(c1)OCO2)Nc1ccc([N+](=O)[O-])cc1	inactive
c1ccc2c(c1)nc(-c1cscn1)n2Cc1ccc(-c2nn[nH]n2)cc1	inactive
COc1ccc(S(=O)(=O)Nc2cccnc2)cc1C	inactive
COc1cc(NC(=O)c2ccc(F)cc2)ccc1NC(=O)C(C)C	inactive
O=C(c1cn(-c2ccccc2)nc1-c1cccnc1)n1nnc2ccccc21	2.67%
COc1ccc([N+](=O)[O-])cc1NC(=O)c1cc(-c2ccc(OC)c(OC)c2)nc2ccccc12	inactive
CCCN1CCN(C(=O)c2ccncc2)CC1	1.8%
COc1ccc2c(c1)sc1nc(-c3cc4cccc(OC)c4oc3=O)cn12	inactive
Cc1ccc(OCCSC2=NN2c2cc(C)nc(N)n2)cc1	inactive
